Broadly, the % Inhibition is the change of the read-out against control, counted positive when it falls.

Out of some 13,000 compounds screened, about 3,200 (25%) showed an effect of 50% or more. Some of the results follow. Peptide text beside a SMILES is read from it. * marks the point of attachment. Boc = CC(C)(C)OC(=O)*

The subject of this assay is P. falciparum stage V gametocytes. Also on record: BacTiter-Glo ATP luminescence viability of purified stage V gametocytes in 384-well plates, per cent inhibition versus DMSO. To be noted: 48 h, 5 µM; inhibitor.
On to `Cc1ccc(C)c(Cn2c(N3CCC(C(=O)NCc4cccs4)CC3)nc3ccccc32)c1` [TCMDC-124399], for which the “% Inhibition” value was -1.754%. As to `CCN(CC)CCOc1ccc(C(O)(C#CC(O)(c2ccc(Br)cc2)c2ccc(OCCN(CC)CC)cc2)c2ccc(Br)cc2)cc1` (centres unmarked) [TCMDC-137199], the “% Inhibition” value was determined as 112.4%. In the case of `COc1ccc(CNC2CCN(C)CC2)cc1-c1ccc(S(=O)(=O)NC2CCC2)c(F)c1` [TCMDC-132263], the “% Inhibition” value is 28.54%.

Take `CCOc1ccc2nc3cc([N+](=O)[O-])ccc3c(N)c2c1` [TCMDC-125852]: the “% Inhibition” value was determined as 122.1%. On to `CNC(=O)c1cnc(Nc2ccc(N3CCN(C)CC3)cc2)nc1Nc1cccc(OC(C)C)c1` [TCMDC-141384], for which the “% Inhibition” value was determined as -23.05%.

Consider `CCCCCC(C)C(C)c1cc(O)c2c(c1)OC(C)(C)CC2(O)c1ccccn1` (centres unmarked) [TCMDC-131713], for which the “% Inhibition” value is given as -6.865%. For `CCc1nnc2sc(-c3cccc(NC(=O)c4ccc(OC)c(Cl)c4)c3)nn12` [TCMDC-125049], the “% Inhibition” value was -8.625%. For `COc1cc2nc(N3CCC(CNC(=O)c4cccc5cc[nH]c45)CC3)nc(N)c2cc1OC` [TCMDC-138184], the “% Inhibition” value amounted to 101.1%.

As to `COCn1ccc2c3c(N)nc(N)nc3ccc21` [TCMDC-137505], the “% Inhibition” value is 0.2853%. Consider `O=C(/C=C/c1ccc(Cl)c(Cl)c1)NCCCCCN1CCC(C(=O)Nc2ccc(Cl)c(Cl)c2)CC1` [TCMDC-136124], for which the “% Inhibition” value is on record as 40.37%. Turning to `COc1cccc(-c2[nH]c3ccccc3c2CN2CCC(c3c(C)cccc3C)CC2)c1` [TCMDC-141630], the “% Inhibition” value is 29.07%.

As for `O=C(/C=C/c1ccc(Cl)c(Cl)c1)NC1CCN(CCCNC(=O)c2cccc(Cl)c2)CC1` [TCMDC-133356], the “% Inhibition” value was determined as 10.9%. Take `C[C@H](Nc1c(Nc2ccc3[nH]ccc3c2)c(=O)c1=O)C1CCCCC1` [TCMDC-138193]: the “% Inhibition” value was determined as -95.47%. Under `CCNc1cc(C(=O)N[C@@H](Cc2ccccc2)[C@H](O)CNCc2ccc3c(c2)OCCO3)cc(N2CCCCS2(=O)=O)c1` [TCMDC-135189] stands -0.5627%. For the molecule `Cc1cc(C)c(C(=O)Nc2n[nH]c3nnc(-c4cccc(F)c4F)cc23)c(C)c1` [TCMDC-141220], the “% Inhibition” value was 6.955%. For `FC(F)(F)c1ccc2[nH]c(-c3ccc(-c4ccc(CNCc5cnn(-c6ccccc6)n5)cc4)cc3)nc2c1.O=C(O)C(F)(F)F` [TCMDC-132970], the “% Inhibition” value is -15.1%. As to `O=c1cc(N2CCNCC2)c(Cl)nn1Cc1ccc(NS(=O)(=O)c2ccc(Oc3ccccc3)cc2)cc1` [TCMDC-141701], the “% Inhibition” value is reported as 10.25%. The figure for `CCOc1cc2ncnc(Nc3cc(Cl)c(Cl)c(Cl)c3)c2cc1OCC` [TCMDC-131926] is 9.404%. As to `COc1cccc(CCNCCCCCCNCCc2ccc(Cl)cc2)c1` [TCMDC-131284], the “% Inhibition” value turned out to be 113.2%. `Cl.c1ccc2c(Nc3ccc(OCCOCCOc4ccc(Nc5c6ccccc6nc6ccccc56)cc4)cc3)c3ccccc3nc2c1` [TCMDC-137355]: the “% Inhibition” value is 108.9%. For the molecule `CC(C)CC(=O)N1CCNC[C@@H]1C(=O)NCCSCc1c(F)cccc1Cl` [TCMDC-141243], the “% Inhibition” value is -23.04%. Take `CC(C)C[C@H](NC(=O)c1ccc(OCCN2CCOCC2)cc1)C(=O)N[C@H](/C=N/N1CCN(C)C1=O)CCc1ccccc1` [TCMDC-136154]: the “% Inhibition” value is 6.527%.

For `CCCNS(=O)(=O)c1ccc(NC(=O)C(C)Oc2ccc([N+](=O)[O-])cc2)cc1` (stereo not drawn) [TCMDC-125122], the “% Inhibition” value is reported as 65.91%. With `CCOC(=O)c1ccc(NC(=O)Nc2cccc(-c3cccc(-c4nc5ccc(F)cc5[nH]4)c3)c2)cc1` [TCMDC-133268], the “% Inhibition” value is -1.066%.

As for `CN1CCCN(Cc2cccc(-c3ccc(NC(=O)c4ccc(Cl)cc4)cc3)c2)CC1` [TCMDC-132667], the “% Inhibition” value was 81.69%. With `CC(C)COc1ccc(Cl)cc1Cc1ccc(-c2nc3ccc(CCN4CCCC4)cc3[nH]2)o1` [TCMDC-136890], the “% Inhibition” value is 21.95%. The figure for `Cc1ccccc1C1CCN(C2CCC(NC(=O)c3ccc(-c4ccccn4)s3)CC2)CC1` (centres unmarked) [TCMDC-134106] is -14.35%; for `CCOc1cc(N)c2nc3ccc([N+](=O)[O-])cc3cc2c1` [TCMDC-138134] it is 64.78%; for `Cc1ccc(NC(=O)Cc2noc(CC3CCCN3C(=O)N[C@@H](C)c3ccccc3)n2)cc1` (some centres unmarked) [TCMDC-134994] it is 0.878%. Turning to `COc1cc(Cc2cnc(N)nc2N)cc(OCCCC(=O)O)c1OC` [TCMDC-137359], the “% Inhibition” value is on record as 3.526%. Consider `CC(C)N(Cc1ccc(-c2ccc(C(F)(F)F)cc2)cc1)C(=O)Cn1c(SCc2cccc(F)c2F)cc(=O)c2cc(CN3CCCCC3)ccc21` [TCMDC-141593], for which the “% Inhibition” value is 103.1%. `O=C1OC2(CCN(Cc3cccc(-c4ncc[nH]4)c3)CC2)CN1CCNCc1ccccc1` [TCMDC-136733]: the “% Inhibition” value is -38.21%. Under `CCCCc1ccc(NC(=O)Nc2ccc3c(c2)CCNCC3)cc1` [TCMDC-141500] stands 0.2373%. On to `COc1ccccc1CCNc1ncc(F)c(N[C@@H](Cc2ccccc2)C(=O)NCCc2ccccc2)n1` [TCMDC-134948], for which the “% Inhibition” value is on record as 4.371%.

In the case of `O=C(/C=C/c1ccc2ccccc2c1)NCC1(c2ccc(-c3ccccc3)cc2)CCOCC1` [TCMDC-134257], the “% Inhibition” value is given as 16.18%. Regarding `Cc1nnsc1C(=O)Nc1cccc(-c2ccc(-c3nc4ccc(F)cc4[nH]3)cc2)c1` [TCMDC-137082], the “% Inhibition” value is reported as 79.62%. For `Cc1c(C)n(C2CCCCC2)c2ncnc(OC3CCN(CC(=O)NC4CC4)CC3)c12` [TCMDC-124853], the “% Inhibition” value is given as 15.8%. Consider `Nc1nc(F)nc2nc[nH]c12` [TCMDC-124283], for which the “% Inhibition” value is 4.967%. As for `Cc1ccc(NC(=O)c2ccc3ncccc3c2)cc1OC1CCN(Cc2ccsc2)C1` (centres unmarked) [TCMDC-133949], the “% Inhibition” value is -9.977%. The figure for `COC(=O)CC[C@H](NC(=O)[C@H](C)NC(=O)OC(C)(C)C)C(=O)OC` [TCMDC-131388] (Boc-Ala-Glu(OMe)-OMe) is -20.52%. For the molecule `Cc1ccc(S(=O)(=O)Nc2ccc(Nc3nccc(Nc4cccc5[nH]ncc45)n3)cc2)cc1` [TCMDC-136297], the “% Inhibition” value was -19.92%. On to `COc1ccc(C2CC(c3cccs3)=NN2C(=O)COc2cccc3c2CCCC3O)cc1OC` (centres unmarked) [TCMDC-125033], for which the “% Inhibition” value was 11.22%. As to `Cc1ccc2[nH]c(C3CCCNC3)c(-c3ccncc3)c2c1` (centres unmarked) [TCMDC-134505], the “% Inhibition” value was 76.33%.

Take `CC(=O)Nc1cccc(C(=O)Nc2nc3ccc(-c4cc(=O)[nH]c(Nc5ccccc5Cl)n4)cc3[nH]2)c1` [TCMDC-135793]: the “% Inhibition” value is listed as -20.56%.

For the molecule `Cc1cc2nc(NC3=NC4(c5ccccn5)N=C(Nc5nc6cc(C)c(C)cc6[nH]5)NC4(c4ccccn4)N3)[nH]c2cc1C` (centres unmarked) [TCMDC-139105], the “% Inhibition” value is reported as -75.39%. Take `CC(C)NCc1ccc(-c2ccc(-c3nc4ccc(F)cc4[nH]3)cc2)cc1` [TCMDC-132740]: the “% Inhibition” value is on record as 14.26%. Under `CCS(=O)(=O)Nc1ccc2[nH]cc(C3CCN(CCC4CCN(C(=O)/C=C/c5ccc(Cl)c(Cl)c5)CC4)CC3)c2c1` [TCMDC-139930] stands 78.45%; under `CN(C)S(=O)(=O)c1ccc(N2CCN(CCC3(c4cccc(F)c4)CCN(C(=O)C(C)(C)C)CC3)CC2)c2nonc12` [TCMDC-135887], 8.489%; under `O=C(Nc1cccc(Cl)c1)c1cc2ccccc2cc1O` [TCMDC-124171], 9.946%. Regarding `c1cc(-c2ccc(CN3CCCC3)cc2)cc(-c2nc3ccccc3[nH]2)c1` [TCMDC-133794], the “% Inhibition” value is 34.22%. Turning to `Cc1cc(C(=O)N[C@H]2CCN(Cc3ccc(OCCCN(C)C)cc3)C2)ccc1Br` [TCMDC-140368], the “% Inhibition” value is 17.03%.

On to `CCCCOc1ccc(C(O)C(CN2CCCCC2)c2ccccc2)cc1` (centres unmarked) [TCMDC-124252], for which the “% Inhibition” value is recorded as 4.712%. Take `CC1CN(Cc2ccc(C#N)cc2)CCN1c1ccc(NC(=O)c2cccs2)cc1` (centres unmarked) [TCMDC-134949]: the “% Inhibition” value is reported as -2.454%. As for `Cc1ccc(C(=O)NC2CCN(CCNC(=O)Nc3cc(C)nc4ccccc34)CC2)cc1` [TCMDC-136172], the “% Inhibition” value was -7.111%.

For the molecule `Clc1ccc2c(NCCCCCCCCNc3ccnc4cc(Cl)ccc34)ccnc2c1` [TCMDC-137733], the “% Inhibition” value was 25.46%.

For the molecule `COc1cc2nc(NCC3CCN(c4nc(N)c5cc(OC)c(OC)cc5n4)CC3)nc(N)c2cc1OC` [TCMDC-138723], the “% Inhibition” value amounted to 112.2%.

On to `Cc1c(F)cc(C(=O)NC2CC2)cc1-c1ccc2c(cnn2S(=O)(=O)c2ccc(C#N)cc2)c1` [TCMDC-135240], for which the “% Inhibition” value stood at -5.005%.

As to `Cc1cc(N[C@@H](CC(C)C)C(=O)NCCCOC(C)C)nc(NCCc2ccc(F)cc2)n1` [TCMDC-134868], the “% Inhibition” value was 54.17%. As to `COc1ccc2nccc([C@@H](O)CN3CCC(NCc4cc5ccccc5[nH]4)CC3)c2c1` [TCMDC-140520], the “% Inhibition” value is given as 22.46%. In the case of `COc1ccc2ncc(F)c(CCN3CC(O)C(CNCc4ccc5c(c4)OCCO5)C3)c2n1` (stereo not drawn) [TCMDC-136518], the “% Inhibition” value was 55.46%. As for `N#CC(c1ccc(F)cc1)c1ccc2c(C(F)(F)F)cc(C(F)(F)F)nc2n1` (centres unmarked) [TCMDC-123761], the “% Inhibition” value is recorded as -46.13%.

Take `C=Cc1c(C2CCN(CCCCNC(=O)c3ccc(-c4ccc(C#N)cc4)cc3)CC2)ccc2c1CCCC2` [TCMDC-135273]: the “% Inhibition” value was 38.74%. Regarding `CCc1ccc(C2CCN(CCCCNC(=O)c3ccc(NC(=O)c4ccc(Cl)cc4)cc3)CC2)cc1` [TCMDC-138351], the “% Inhibition” value was determined as 54.3%. The figure for `COc1cc2c(cc1N1CC(C)NC(C)C1)N(C(=O)c1ccc(-c3ccc(-c4ncc[nH]4)cc3C)cc1)CC2` (centres unmarked) [TCMDC-141160] is 13.02%; for `O=C(Nc1ccc(Cl)cc1)c1ccc(CN2CCCN(Cc3ccccc3)CC2)cc1` [TCMDC-136401] it is -26.98%.

With `CN1CCC(NCc2ccc(-c3cccc(-c4nc5ccccc5[nH]4)c3)cc2)CC1` [TCMDC-132551], the “% Inhibition” value worked out at 85.21%. Consider `CC(C)(C)c1ccc(CNCCOc2ccc(Nc3nnc(-c4ccc(-c5ncc[nH]5)cc4)o3)c3ccccc23)cc1` [TCMDC-138667], for which the “% Inhibition” value is -26.34%. As to `O=C(Nc1nccs1)c1cc(-c2cccnc2)nc2ccc(Br)cc12` [TCMDC-125215], the “% Inhibition” value is on record as -12.6%.

Values taken from publication PMC4552634, “A New Set of Chemical Starting Points with Plasmodium falciparum Transmission-Blocking Potential for Antimalarial Drug Discovery” (PLoS ONE, 2015).
